This assay in a line: anti-Giardia activity of synthetic compounds – Compounds Australia Scaffold Library subset, 24/48 h, primary screen (AID 1794835).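 For inhibition: 0% = parasite counts in DMSO vehicle wells.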 As to conditions: Giardia lamblia BRIS/91/HEPU/1279 trophozoite counts, imaging, at 10 µM.
Setting [1] is: measured here: growth inhibition at 24 h, stronger effect = higher value.

Broadly, the inhibition is the drop in the measured response relative to a control, in per cent.

Out of some 2,500 compounds screened, about 45 (2%) were called active. Cut-off read from the data, not from the text of the source: active = inhibition mostly above about 45% (no sharp cut-off); inactive = mostly below about 37%. This excerpt belongs to a sample that is enriched for actives.

For the compound `CC(=O)Nc1ccc([N+](=O)[O-])c2nonc12`, the inhibition runs as follows: (stronger effect = higher value) 63.4% (active); under setting [1], 45%.

For `CCc1ccc(NC(=O)[C@@H]2c3cc(OC)c(OC)cc3C(=O)N3CCCC[C@@H]23)cc1`, the inhibition (stronger effect = higher value) is 28.1% (inactive).

`Cc1nn(C)c(C)c1CC(=O)N1CCC(N2CCCC2)C1` (stereo unspecified): the inhibition result is “inactive”.

Regarding `CSc1ccc(C2NCc3ccccc3-n3cccc32)cc1` (stereo unspecified), the inhibition by setting is: (stronger effect = higher value) 3.9% (inactive); under setting [1], 18.8%.

As for `COc1ccc(C2c3cccn3-c3ccccc3CN2C(=O)CCC(=O)NC2CCCCC2)cc1` (stereo unspecified), the inhibition result was “inactive”.

As to `O=[N+]([O-])c1ccc(N2CCC(c3ncc[nH]3)CC2)c2ccncc12`, the inhibition (stronger effect = higher value) was 88.1% (active) and the inhibition under setting [1] was 64.1%.

On to `Cc1cccc(NC(=O)CN2CC(c3ccccc3)CC2=O)c1` (stereo unspecified), for which the inhibition (stronger effect = higher value) is 10.4% (inactive) and the inhibition under setting [1] stood at 2.3%.

On to `CC(=O)N1N=C2C3CCN(CC3)[C@@H]2[C@@H]1c1cccc2ccccc12`, for which the outcome was inactive. Also, the inhibition under setting [1] turned out to be 4.2%.

For `Cc1ccc2c(C3CCNCC3)c[nH]c2c1`, the inhibition entry is “inactive”.

As to `Cc1cccc(OCC(=O)N2CCN(Cc3nnsc3Cl)CC2)c1C`, the inhibition is, setting by setting: (stronger effect = higher value) 35.2% (inactive); under setting [1], 20.5%.

For the origin of these results see PubChem BioAssay AID1794835 (Parasite Biology Lab, Institute for Biomedicine and …, 2023).
